Consider five sequences from article PMC11006913.

What all share (experiment): PBM; 200 nM protein, PBS
What all share (conditions): dsDNA, one strand shown

Experiment [1] concerns the target HESX1 (Homo sapiens, UniProt Q9UBX0 95-180, R165K).
The target of experiment [2] is SHOX (Homo sapiens, UniProt O15266 103-189).
In the next experiment the target is ALX4 (Homo sapiens, UniProt Q9H161 200-286, Q225E).
Experiment [3] has as its target HESX1 (Homo sapiens, UniProt Q9UBX0 95-180).
The target of another experiment is MSX2 (Homo sapiens, UniProt P35548 130-214, R199I).
For experiment [4], the target named is ALX1 (Homo sapiens, UniProt Q15699 118-204, L144V).
Experiment [5] deals with ALX3 (Homo sapiens, UniProt O95076 139-225, N203Q).
In experiment [6] the target is SHOX (Homo sapiens, UniProt O15266 103-189, R173C).
The target in experiment [7] is ALX1 (Homo sapiens, UniProt Q15699 118-204, L144R).
Experiment [8] deals with ALX3 (Homo sapiens, UniProt O95076 139-225).
Experiment [9] addresses PROP1 (Homo sapiens, UniProt O75360 56-141).
Experiment [10] deals with HESX1 (Homo sapiens, UniProt Q9UBX0 95-180, R109Q).
For experiment [11], the target named is PROP1 (Homo sapiens, UniProt O75360 56-141, R99H).
In experiment [12] the target is ALX3 (Homo sapiens, UniProt O95076 139-225, L168Q).
Experiment [13] has as its target HESX1 (Homo sapiens, UniProt Q9UBX0 95-180, P111T).
The target in experiment [14] is ALX3 (Homo sapiens, UniProt O95076 139-225, L168V).
Experiment [15] deals with PROP1 (Homo sapiens, UniProt O75360 56-141, F88S).
In experiment [16] the target is HESX1 (Homo sapiens, UniProt Q9UBX0 95-180, F115L).
The target of experiment [17] is ALX1 (Homo sapiens, UniProt Q15699 118-204).
The target of experiment [18] is ALX3 (Homo sapiens, UniProt O95076 139-225, N203S).
ALX3 (Homo sapiens, UniProt O95076 139-225, N203S), sequence (O95076 139-225 N203S): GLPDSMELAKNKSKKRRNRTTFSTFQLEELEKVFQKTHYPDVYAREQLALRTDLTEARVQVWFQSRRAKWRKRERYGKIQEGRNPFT

HESX1 (Homo sapiens, UniProt Q9UBX0 95-180, P111T), sequence (Q9UBX0 95-180 P111T): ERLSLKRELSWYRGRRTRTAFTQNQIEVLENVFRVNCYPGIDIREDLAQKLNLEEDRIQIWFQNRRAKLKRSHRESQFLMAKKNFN
HESX1 (Homo sapiens, UniProt Q9UBX0 95-180, F115L), sequence (Q9UBX0 95-180 F115L): as the sequence (Q9UBX0 95-180 P111T) above, with T17P, F21L counted along it
ALX1 (Homo sapiens, UniProt Q15699 118-204, L144R), sequence (Q15699 118-204 L144R): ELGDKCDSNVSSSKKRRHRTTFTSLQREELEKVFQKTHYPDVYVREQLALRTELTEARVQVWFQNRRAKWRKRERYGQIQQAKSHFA
SHOX (Homo sapiens, UniProt O15266 103-189), sequence (O15266 103-189): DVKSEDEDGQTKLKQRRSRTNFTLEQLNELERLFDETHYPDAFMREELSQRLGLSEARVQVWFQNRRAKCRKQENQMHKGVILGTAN
ALX1 (Homo sapiens, UniProt Q15699 118-204), sequence (Q15699 118-204): as the sequence (Q15699 118-204 L144R) above, with R27L counted along it
HESX1 (Homo sapiens, UniProt Q9UBX0 95-180, R165K), sequence (Q9UBX0 95-180 R165K): as the sequence (Q9UBX0 95-180 P111T) above, with T17P, R71K counted along it
PROP1 (Homo sapiens, UniProt O75360 56-141, F88S), sequence (O75360 56-141 F88S): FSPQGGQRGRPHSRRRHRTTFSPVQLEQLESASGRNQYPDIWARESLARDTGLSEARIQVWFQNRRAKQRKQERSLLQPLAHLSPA
PROP1 (Homo sapiens, UniProt O75360 56-141), sequence (O75360 56-141): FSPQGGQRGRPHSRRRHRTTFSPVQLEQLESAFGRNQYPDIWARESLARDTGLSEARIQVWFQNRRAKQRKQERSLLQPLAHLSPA
MSX2, sequence (P35548 130-214 R199I): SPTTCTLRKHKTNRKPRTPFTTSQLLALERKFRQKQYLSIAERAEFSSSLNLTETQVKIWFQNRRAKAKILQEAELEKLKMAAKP
ALX4, sequence (Q9H161 200-286 Q225E): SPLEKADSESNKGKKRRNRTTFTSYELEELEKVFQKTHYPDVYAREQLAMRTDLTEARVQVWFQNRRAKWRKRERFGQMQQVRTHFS
ALX3 (Homo sapiens, UniProt O95076 139-225, N203Q), sequence (O95076 139-225 N203Q): as the sequence (O95076 139-225 N203S) above, with S65Q counted along it
ALX3 (Homo sapiens, UniProt O95076 139-225, L168Q), sequence (O95076 139-225 L168Q): as the sequence (O95076 139-225 N203S) above, with L30Q, S65N counted along it
ALX1 (Homo sapiens, UniProt Q15699 118-204, L144V), sequence (Q15699 118-204 L144V): as the sequence (Q15699 118-204 L144R) above, with R27V counted along it
PROP1 (Homo sapiens, UniProt O75360 56-141, R99H), sequence (O75360 56-141 R99H): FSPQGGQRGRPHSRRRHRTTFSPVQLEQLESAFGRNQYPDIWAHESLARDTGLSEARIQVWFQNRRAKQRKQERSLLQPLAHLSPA
SHOX (Homo sapiens, UniProt O15266 103-189, R173C), sequence (O15266 103-189 R173C): as the sequence (O15266 103-189) above, with R71C counted along it
ALX3 (Homo sapiens, UniProt O95076 139-225), sequence (O95076 139-225): as the sequence (O95076 139-225 N203S) above, with S65N counted along it
HESX1 (Homo sapiens, UniProt Q9UBX0 95-180), sequence (Q9UBX0 95-180): as the sequence (Q9UBX0 95-180 P111T) above, with T17P counted along it
ALX3 (Homo sapiens, UniProt O95076 139-225, L168V), sequence (O95076 139-225 L168V): as the sequence (O95076 139-225 N203S) above, with L30V, S65N counted along it
HESX1 (Homo sapiens, UniProt Q9UBX0 95-180, R109Q), sequence (Q9UBX0 95-180 R109Q): as the sequence (Q9UBX0 95-180 P111T) above, with R15Q, T17P counted along it

As to CATAATTA, the binding signal with HESX1 [1] is 12.9 upbm affinity estimate (log intensity, higher = more binding, comparable within an allelic series); with SHOX [2], 12.4 upbm affinity estimate (log intensity, higher = more binding, comparable within an allelic series); in the experiment with ALX4, 13.7 upbm affinity estimate (log intensity, higher = more binding, comparable within an allelic series); with HESX1 [3], 12.9 upbm affinity estimate (log intensity, higher = more binding, comparable within an allelic series); in the experiment with MSX2, 12.8 upbm affinity estimate (log intensity, higher = more binding, comparable within an allelic series); with ALX1 [4], 12 upbm affinity estimate (log intensity, higher = more binding, comparable within an allelic series). Moreover, the binding signal was 8.61 upbm affinity estimate (log intensity, higher = more binding, comparable within an allelic series) with ALX3 [5]; 10 upbm affinity estimate (log intensity, higher = more binding, comparable within an allelic series) with SHOX [6]; 11.6 upbm affinity estimate (log intensity, higher = more binding, comparable within an allelic series) in the experiment with ALX1 [7]; 12.6 upbm affinity estimate (log intensity, higher = more binding, comparable within an allelic series) with ALX3 [8]; 11.8 upbm affinity estimate (log intensity, higher = more binding, comparable within an allelic series) in the experiment with PROP1 [9]; 9.21 upbm affinity estimate (log intensity, higher = more binding, comparable within an allelic series) with HESX1 [10]. In addition, the binding signal in the experiment with PROP1 [11] is 11.5 upbm affinity estimate (log intensity, higher = more binding, comparable within an allelic series); in the experiment with ALX3 [12] it was 10.8 upbm affinity estimate (log intensity, higher = more binding, comparable within an allelic series); with HESX1 [13], 11.3 upbm affinity estimate (log intensity, higher = more binding, comparable within an allelic series); in the experiment with ALX3 [14], 10.4 upbm affinity estimate (log intensity, higher = more binding, comparable within an allelic series); with PROP1 [15] it was 8.12 upbm affinity estimate (log intensity, higher = more binding, comparable within an allelic series); with HESX1 [16], 7.94 upbm affinity estimate (log intensity, higher = more binding, comparable within an allelic series). The binding signal in the experiment with ALX1 [17] was 12.6 upbm affinity estimate (log intensity, higher = more binding, comparable within an allelic series); with ALX3 [18], 8.73 upbm affinity estimate (log intensity, higher = more binding, comparable within an allelic series).

With TAATTATA, the binding signal with HESX1 [1] was 12.8 upbm affinity estimate (log intensity, higher = more binding, comparable within an allelic series); with SHOX [2], 12.3 upbm affinity estimate (log intensity, higher = more binding, comparable within an allelic series); with ALX4 it was 13.9 upbm affinity estimate (log intensity, higher = more binding, comparable within an allelic series); with HESX1 [3], 12.9 upbm affinity estimate (log intensity, higher = more binding, comparable within an allelic series); with MSX2 it was 13 upbm affinity estimate (log intensity, higher = more binding, comparable within an allelic series); with ALX1 [4], 12 upbm affinity estimate (log intensity, higher = more binding, comparable within an allelic series). The binding signal was 8.6 upbm affinity estimate (log intensity, higher = more binding, comparable within an allelic series) with ALX3 [5]; 9.85 upbm affinity estimate (log intensity, higher = more binding, comparable within an allelic series) with SHOX [6]; 11.6 upbm affinity estimate (log intensity, higher = more binding, comparable within an allelic series) with ALX1 [7]; 12.8 upbm affinity estimate (log intensity, higher = more binding, comparable within an allelic series) with ALX3 [8]; 11.7 upbm affinity estimate (log intensity, higher = more binding, comparable within an allelic series) with PROP1 [9]; 9.16 upbm affinity estimate (log intensity, higher = more binding, comparable within an allelic series) with HESX1 [10]. Further, the binding signal is 11.7 upbm affinity estimate (log intensity, higher = more binding, comparable within an allelic series) with PROP1 [11]; 10.9 upbm affinity estimate (log intensity, higher = more binding, comparable within an allelic series) in the experiment with ALX3 [12]; 11.5 upbm affinity estimate (log intensity, higher = more binding, comparable within an allelic series) with HESX1 [13]; 10.6 upbm affinity estimate (log intensity, higher = more binding, comparable within an allelic series) with ALX3 [14]; 8.03 upbm affinity estimate (log intensity, higher = more binding, comparable within an allelic series) with PROP1 [15]; 8.06 upbm affinity estimate (log intensity, higher = more binding, comparable within an allelic series) with HESX1 [16]. Also, the binding signal with ALX1 [17] is 12.7 upbm affinity estimate (log intensity, higher = more binding, comparable within an allelic series); with ALX3 [18] it was 8.74 upbm affinity estimate (log intensity, higher = more binding, comparable within an allelic series).

Consider AATTAGTC, for which the binding signal with HESX1 [1] is 11.5 upbm affinity estimate (log intensity, higher = more binding, comparable within an allelic series); with SHOX [2], 11.7 upbm affinity estimate (log intensity, higher = more binding, comparable within an allelic series); with ALX4, 12.8 upbm affinity estimate (log intensity, higher = more binding, comparable within an allelic series); in the experiment with HESX1 [3] it was 11.8 upbm affinity estimate (log intensity, higher = more binding, comparable within an allelic series); with MSX2, 12.3 upbm affinity estimate (log intensity, higher = more binding, comparable within an allelic series); in the experiment with ALX1 [4], 11.5 upbm affinity estimate (log intensity, higher = more binding, comparable within an allelic series). The binding signal with ALX3 [5] was 8.3 upbm affinity estimate (log intensity, higher = more binding, comparable within an allelic series); in the experiment with SHOX [6], 9.37 upbm affinity estimate (log intensity, higher = more binding, comparable within an allelic series); with ALX1 [7], 11.1 upbm affinity estimate (log intensity, higher = more binding, comparable within an allelic series); in the experiment with ALX3 [8] it was 12.2 upbm affinity estimate (log intensity, higher = more binding, comparable within an allelic series); with PROP1 [9], 11.1 upbm affinity estimate (log intensity, higher = more binding, comparable within an allelic series); with HESX1 [10] it was 8.88 upbm affinity estimate (log intensity, higher = more binding, comparable within an allelic series). Also, the binding signal was 11 upbm affinity estimate (log intensity, higher = more binding, comparable within an allelic series) in the experiment with PROP1 [11]; 10.3 upbm affinity estimate (log intensity, higher = more binding, comparable within an allelic series) with ALX3 [12]; 10.4 upbm affinity estimate (log intensity, higher = more binding, comparable within an allelic series) with HESX1 [13]; 9.88 upbm affinity estimate (log intensity, higher = more binding, comparable within an allelic series) in the experiment with ALX3 [14]; 7.67 upbm affinity estimate (log intensity, higher = more binding, comparable within an allelic series) in the experiment with PROP1 [15]; 7.67 upbm affinity estimate (log intensity, higher = more binding, comparable within an allelic series) in the experiment with HESX1 [16]. The binding signal with ALX1 [17] is 12.1 upbm affinity estimate (log intensity, higher = more binding, comparable within an allelic series); with ALX3 [18], 8.39 upbm affinity estimate (log intensity, higher = more binding, comparable within an allelic series).

As for CTAATTGA, the binding signal was 13.2 upbm affinity estimate (log intensity, higher = more binding, comparable within an allelic series) with HESX1 [1]; 12.6 upbm affinity estimate (log intensity, higher = more binding, comparable within an allelic series) with SHOX [2]; 13.5 upbm affinity estimate (log intensity, higher = more binding, comparable within an allelic series) with ALX4; 13.2 upbm affinity estimate (log intensity, higher = more binding, comparable within an allelic series) with HESX1 [3]; 12.8 upbm affinity estimate (log intensity, higher = more binding, comparable within an allelic series) with MSX2; 11.9 upbm affinity estimate (log intensity, higher = more binding, comparable within an allelic series) with ALX1 [4]. Besides, the binding signal in the experiment with ALX3 [5] is 8.21 upbm affinity estimate (log intensity, higher = more binding, comparable within an allelic series); with SHOX [6] it was 9.97 upbm affinity estimate (log intensity, higher = more binding, comparable within an allelic series); with ALX1 [7], 11.5 upbm affinity estimate (log intensity, higher = more binding, comparable within an allelic series); in the experiment with ALX3 [8] it was 12.7 upbm affinity estimate (log intensity, higher = more binding, comparable within an allelic series); in the experiment with PROP1 [9] it was 11.8 upbm affinity estimate (log intensity, higher = more binding, comparable within an allelic series); in the experiment with HESX1 [10], 9.83 upbm affinity estimate (log intensity, higher = more binding, comparable within an allelic series). Further, the binding signal was 12.1 upbm affinity estimate (log intensity, higher = more binding, comparable within an allelic series) with PROP1 [11]; 10.8 upbm affinity estimate (log intensity, higher = more binding, comparable within an allelic series) with ALX3 [12]; 11.8 upbm affinity estimate (log intensity, higher = more binding, comparable within an allelic series) with HESX1 [13]; 10.2 upbm affinity estimate (log intensity, higher = more binding, comparable within an allelic series) with ALX3 [14]; 7.7 upbm affinity estimate (log intensity, higher = more binding, comparable within an allelic series) with PROP1 [15]; 7.77 upbm affinity estimate (log intensity, higher = more binding, comparable within an allelic series) in the experiment with HESX1 [16]. The binding signal in the experiment with ALX1 [17] was 12.8 upbm affinity estimate (log intensity, higher = more binding, comparable within an allelic series); in the experiment with ALX3 [18] it was 8.38 upbm affinity estimate (log intensity, higher = more binding, comparable within an allelic series).

Turning to CCCTACGG, the binding signal is 6.51 upbm affinity estimate (log intensity, higher = more binding, comparable within an allelic series) in the experiment with HESX1 [1]; 6.45 upbm affinity estimate (log intensity, higher = more binding, comparable within an allelic series) with HESX1 [3]; 6.54 upbm affinity estimate (log intensity, higher = more binding, comparable within an allelic series) with HESX1 [10]; 6.48 upbm affinity estimate (log intensity, higher = more binding, comparable within an allelic series) in the experiment with HESX1 [13]; 6.43 upbm affinity estimate (log intensity, higher = more binding, comparable within an allelic series) with HESX1 [16].
